Source: PubChem BioAssay

Assay: 384-well plate pilot, post-Golgi transport modulator project, inhibition of yeast transport mutant growth (AID 636; in the data active = inhibition above about 31%)
Settings: absorbance 615 nm, about 18 h, active compounds read high

inhibition, inactive:
CCC(=O)N1CCc2cc(Br)cc(S(=O)(=O)CCC(=O)NCC3CCCO3)c21 (stereo not drawn) -6.35%
Cc1nc2ccccc2n1CCC(=O)Nc1cccc(F)c1 0.38%
CN(C)C(=O)N1CCC(C(=O)NC2CCCCCCC2)CC1 -3.21%
O=C(CSCCSCC(=O)c1ccco1)c1ccco1 0.13%
O=c1cnnc(NCc2ccccc2)[nH]1 -5.79%
COc1ccccc1C1CC(c2ccc(C)cc2)Nc2ncnn21 (stereo not drawn) 4.67%
O=c1cc(CSc2ccccn2)c2ccccc2[nH]1 -4.46%
COC(=O)CC1SC(=O)NC1=O (stereo not drawn) 1.05%
Cc1ccc(C)c(N2CCN(S(=O)(=O)c3ccc4c(c3)OCCO4)CC2)c1 -4.81%
O=C(NCCC1=CCCCC1)c1cc2c(s1)CS(=O)(=O)C2 -3.77%
Cc1c(C(=O)OC(C)C)[nH]c2c1C(=O)CCC2 0.39%
Cc1cc(NCCN2CCCCC2)n2c(nc3ccccc32)c1C#N -5.6%
CCOC(=O)Cn1nc(-c2ccc(C)cc2)ccc1=O -5.32%

Assay: growth suppression of yeast trafficking mutant, preliminary HTS, modulators of trafficking downstream of Golgi apparatus project, 1536-format plate, OD 615 nm (AID 637)
Settings: yeast transport mutant growth, absorbance 615 nm, 18 h; active compounds read high

inhibition, inactive:
CCOc1ccccc1CNC(=O)CCN1C(=O)COc2ccccc21 -7%
CCOc1ccccc1CN1C(=O)c2ccccc2C1C(=O)NCC1CCCO1 (stereo not drawn) -0.32%
O=C(CCCc1cccs1)Nc1nc2c(s1)CCCC2 0.82%
COc1ccc(-c2noc(CCCC(=O)O)n2)cc1 5.08%
CCCN(Cc1cc2cc(C)ccc2[nH]c1=O)C(=O)c1cccc(OC)c1 -0.65%
COC(=O)c1cnc2c(C(F)(F)F)cccc2c1OC -1.31%
COc1ccccc1Nc1ccc(C(=O)NC2CCCCC2)cn1 -3.11%
COc1cccc(C(=O)Nc2ncc3c(n2)CC(C)CC3=O)c1 (stereo not drawn) 2.22%
Cc1ccc(-n2c(Cn3cnc4ccccc43)nnc2SCC(=O)O)cc1 24.3%
COCCNc1oc(-c2ccc(C)cc2)nc1C#N 3.33%
c1cn(C23CC4CC(CC(C4)C2)C3)cn1 1.94%
CCN(Cc1cc2ccccc2[nH]c1=O)S(=O)(=O)c1ccccc1 -2.38%
CCCCn1nc(C(=O)N2CCc3ccccc32)c2ccccc2c1=O -10.6%
Cc1ccc(NCc2nnc(SCC(=O)N3CCCCC3)n2CC2CCCO2)c(C)c1 (stereo not drawn) 1.13%
COC(=O)c1[nH]c2ccc(F)cc2c1NS(=O)(=O)c1ccc(OC)cc1OC 4.92%
O=c1cc(COn2nnc3ccc(C(F)(F)F)cc32)nc2sccn12 0.63%
CS(=O)(=O)N1CCCC(C(=O)NCCCN2CCc3ccccc3C2)C1 (stereo not drawn) -8.89%
CCNc1nc(N2CCOCC2)nc(N(c2ccccc2)c2ccccc2)n1 -10%
NC(=O)CSc1nnc(-c2cc3ccccc3o2)n1Cc1ccccc1 0.67%
CS(=O)(=O)Nc1ccc(C(=O)NCc2ccco2)cc1 -5.16%
Cc1cc(C)c2[nH]c(=O)c(C(c3nnnn3Cc3ccc4c(c3)OCO4)N3CCC(C)CC3)cc2c1 (stereo not drawn) -6.83%
Cc1ccc(CNC(=O)CSc2n[nH]c(N)n2)cc1 5.9%
C=C(C)Cn1c(N2CCN(CC)CC2)nc2c1c(=O)[nH]c(=O)n2C 6.39%
Cc1cc(C(=O)CN2C(=O)c3ccccc3C2=O)c(C)n1Cc1cccs1 0%
Cc1ccc2nc(NCCCN3CCOCC3)c(C=NCCCN3CCOCC3)c(=O)n2c1 -12%
O=C(Cn1cnc2ccccc2c1=O)NCCC(=O)N1CCN(c2ccccc2)CC1 -0.98%
O=C(C1CCC1)N1CCc2cc(S(=O)(=O)N3CCc4ccccc4C3)ccc21 -7.54%
CCC(=O)N1CCc2cc(Br)cc(S(=O)(=O)CCC(=O)NCC3CCCO3)c21 (stereo not drawn) 6%
Cc1nc2ccccc2n1CCC(=O)Nc1cccc(F)c1 -5.33%
CN(C)C(=O)N1CCC(C(=O)NC2CCCCCCC2)CC1 7%
O=C(CSCCSCC(=O)c1ccco1)c1ccco1 8.85%
O=c1cnnc(NCc2ccccc2)[nH]1 -5.33%
COc1ccccc1C1CC(c2ccc(C)cc2)Nc2ncnn21 (stereo not drawn) -3.17%
O=c1cc(CSc2ccccn2)c2ccccc2[nH]1 4.13%
COC(=O)CC1SC(=O)NC1=O (stereo not drawn) -7.21%
Cc1ccc(C)c(N2CCN(S(=O)(=O)c3ccc4c(c3)OCCO4)CC2)c1 -3.97%
O=C(NCCC1=CCCCC1)c1cc2c(s1)CS(=O)(=O)C2 -3.28%
Cc1c(C(=O)OC(C)C)[nH]c2c1C(=O)CCC2 -6.29%
Cc1cc(NCCN2CCCCC2)n2c(nc3ccccc32)c1C#N 4.1%
CCOC(=O)Cn1nc(-c2ccc(C)cc2)ccc1=O 7.21%
